The full ranking holds about 3,200 compounds; the median of “TSA(with NAD+) / Primary screening (TSA) / delta Tm (K)” is about -0.04, and the highest 2% start at about 0.37. Shown is part of a subset that was picked to be rich in the highest values.
What follows are molecules tested against NAD-dependent deacetylase Sirtuin 1 (human, UniProt Q96EB6) (assay: primary screen, delta tm). Conditions: 10 µM.
Chain of NAD-dependent deacetylase Sirtuin 1 (Q96EB6 2-747 limits assumed): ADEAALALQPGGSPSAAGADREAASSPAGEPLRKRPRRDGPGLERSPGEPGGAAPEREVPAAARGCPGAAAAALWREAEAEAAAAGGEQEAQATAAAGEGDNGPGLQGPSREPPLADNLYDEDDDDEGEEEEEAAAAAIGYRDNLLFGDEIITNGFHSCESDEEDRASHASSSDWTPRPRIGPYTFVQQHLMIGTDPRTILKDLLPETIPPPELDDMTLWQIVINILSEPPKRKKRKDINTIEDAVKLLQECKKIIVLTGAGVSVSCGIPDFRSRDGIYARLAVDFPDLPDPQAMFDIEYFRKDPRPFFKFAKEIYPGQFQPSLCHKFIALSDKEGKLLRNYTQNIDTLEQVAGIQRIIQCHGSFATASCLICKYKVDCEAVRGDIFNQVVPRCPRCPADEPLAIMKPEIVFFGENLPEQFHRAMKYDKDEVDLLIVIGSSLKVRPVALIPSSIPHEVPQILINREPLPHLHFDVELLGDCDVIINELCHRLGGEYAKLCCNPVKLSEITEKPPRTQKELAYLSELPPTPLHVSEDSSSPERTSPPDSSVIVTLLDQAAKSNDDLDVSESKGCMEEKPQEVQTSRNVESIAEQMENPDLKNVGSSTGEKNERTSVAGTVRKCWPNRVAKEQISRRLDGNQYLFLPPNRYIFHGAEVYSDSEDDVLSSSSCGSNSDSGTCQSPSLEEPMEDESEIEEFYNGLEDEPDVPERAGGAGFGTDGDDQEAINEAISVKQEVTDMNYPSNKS
Design: single well (n = 1, as 'the same TSA')
For `Cc1ccc(N(C)S(=O)(=O)c2cccc(C(=O)Nc3cc(F)ccc3C)c2)cc1`, the “TSA(with NAD+) / Primary screening (TSA) / delta Tm (K)” value was -0.01 K. `COc1ccc(N2C(=O)/C(=C/NNC(=O)C34CC5CC(CC(C5)C3)C4)c3ccccc3C2=O)cc1` was tested, and the “TSA(with NAD+) / Primary screening (TSA) / delta Tm (K)” value was 0.18 K. `O=C(CCc1c[nH]c2ccccc12)NCCc1ccco1` was tested, and the “TSA(with NAD+) / Primary screening (TSA) / delta Tm (K)” value was -0.11 K. For `Cc1c(CCC#N)c(Cl)n2c(nc3ccccc32)c1C#N`, the “TSA(with NAD+) / Primary screening (TSA) / delta Tm (K)” value was -0.03 K. With `CNC(=O)CCNc1ccc2nnc(C(F)(F)F)n2n1` the “TSA(with NAD+) / Primary screening (TSA) / delta Tm (K)” value was 0.08 K. With `O=C(O)c1cnc2c(c1)c(=O)[nH]c(=O)n2Cc1ccccc1` the “TSA(with NAD+) / Primary screening (TSA) / delta Tm (K)” value was -0.13 K. `Cc1ccc(C(=O)Nc2ccc(NC(=O)NCC3CCCO3)cc2)cn1` (stereo not shown) was tested, and the “TSA(with NAD+) / Primary screening (TSA) / delta Tm (K)” value was 0.55 K. For `O=C1NC(=O)c2ccccc2/C1=C\NNC(=O)C12CC3CC(CC(C3)C1)C2`, the “TSA(with NAD+) / Primary screening (TSA) / delta Tm (K)” value was 0.48 K. In the case of `O=C1/C(=C/c2cnn(-c3ccccc3)c2)Oc2cc(O)ccc21`, the “TSA(with NAD+) / Primary screening (TSA) / delta Tm (K)” value is reported as 0.99 K. With `COC(=O)c1ccc(C2NC(=O)NC3=C2C(=O)N(CC(C)O)C3)cc1` (stereo not shown) the “TSA(with NAD+) / Primary screening (TSA) / delta Tm (K)” value was -0.05 K. With `Cc1ccc(-c2nn(-c3ccccc3)cc2C=C2C(=O)NC(=O)NC2=O)o1` the “TSA(with NAD+) / Primary screening (TSA) / delta Tm (K)” value was -0.59 K. For `O=C(CSc1nnc(NCC2CCCO2)s1)Nc1nc(-c2cc(F)ccc2F)cs1` (stereo not shown), the “TSA(with NAD+) / Primary screening (TSA) / delta Tm (K)” value was 0.01 K. With `CCC(=O)c1ccc(OCC(=O)NNC(=O)c2cc(C)oc2C)cc1` the “TSA(with NAD+) / Primary screening (TSA) / delta Tm (K)” value was -0.03 K. `CCC(=O)Nc1cccc(C(=O)NNC(=O)c2nc(-c3ccccc3)n(-c3ccccc3)n2)c1` was tested, and the “TSA(with NAD+) / Primary screening (TSA) / delta Tm (K)” value was -0.06 K. With `O=C(CCc1c[nH]c2ccccc12)Nc1nnc(-c2ccccc2)o1` the “TSA(with NAD+) / Primary screening (TSA) / delta Tm (K)” value was 0.39 K. For `COc1ccc(NC(=O)c2ccc(NC(=O)COC(=O)C34CC5CC(CC(Br)(C5)C3)C4)cc2)cc1`, the “TSA(with NAD+) / Primary screening (TSA) / delta Tm (K)” value was 0.73 K. `CC(OC(=O)Cc1c[nH]c2ccccc12)C(=O)Nc1ccc(C(N)=O)cc1` (stereo not shown) was tested, and the “TSA(with NAD+) / Primary screening (TSA) / delta Tm (K)” value was 0.12 K. With `CC(=C/c1ccccc1)/C=N/NC(=O)c1cc(-c2ccc(C)cc2)n[nH]1` the “TSA(with NAD+) / Primary screening (TSA) / delta Tm (K)” value was 1.11 K. In the case of `Cc1ccc(-c2nnc(SCC(=O)NC(=O)NC(C)C)n2N)cc1`, the “TSA(with NAD+) / Primary screening (TSA) / delta Tm (K)” value is reported as -0.04 K. `CCCn1c(NC(=O)c2ccc3c(c2)CCC(=O)N3)nc2ccccc21` was tested, and the “TSA(with NAD+) / Primary screening (TSA) / delta Tm (K)” value was 0.15 K. `O=C(Nc1cccc(S(=O)(=O)N2CCOCC2)c1)c1cn(-c2ccccc2)nc1-c1ccc(F)cc1` was tested, and the “TSA(with NAD+) / Primary screening (TSA) / delta Tm (K)” value was 0.39 K. In the case of `COc1ccc(N(C)S(=O)(=O)c2cccc(C(=O)Nc3cccc(Br)c3)c2)cc1`, the “TSA(with NAD+) / Primary screening (TSA) / delta Tm (K)” value is reported as 0.32 K. With `COCCCn1ccc(Nc2nc(C)nc3[nH]ccc23)n1` the “TSA(with NAD+) / Primary screening (TSA) / delta Tm (K)” value was -0.03 K. With `O=C(CCc1c[nH]c2ccccc12)Nc1ccc2nc[nH]c(=O)c2c1` the “TSA(with NAD+) / Primary screening (TSA) / delta Tm (K)” value was 0.27 K. In the case of `COc1cc(C=C(C(=O)NCC2CCCO2)C(=O)NCC2CCCO2)ccc1OCC(=O)Nc1ccc(C)cc1` (stereo not shown), the “TSA(with NAD+) / Primary screening (TSA) / delta Tm (K)” value is reported as -0.15 K. For `Cc1csc2c(N3CC4CCCN4CC3C)ncnc12` (stereo not shown), the “TSA(with NAD+) / Primary screening (TSA) / delta Tm (K)” value was -0.19 K. `NC(=O)c1ccc(NC(=O)COC(=O)c2cc3c(s2)CCCCC3)cc1` was tested, and the “TSA(with NAD+) / Primary screening (TSA) / delta Tm (K)” value was -0.13 K. In the case of `Cc1sc2nc(-c3cccnc3)nc(N3CCC(C(N)=O)CC3)c2c1C`, the “TSA(with NAD+) / Primary screening (TSA) / delta Tm (K)” value is reported as -0.01 K. `O=C(O)CCCc1ccc2c(c1)-c1ccccc1C2` was tested, and the “TSA(with NAD+) / Primary screening (TSA) / delta Tm (K)” value was 0.06 K. With `CC(=O)Nc1ccc(NCc2nnc3n(C)c(=O)c4ccccc4n23)cc1` the “TSA(with NAD+) / Primary screening (TSA) / delta Tm (K)” value was -0.12 K. With `COc1ccc(N(C)S(=O)(=O)c2cccc(C(=O)Nc3ccc(-n4cnnn4)cc3)c2)cc1` the “TSA(with NAD+) / Primary screening (TSA) / delta Tm (K)” value was 0.76 K. For `C[C@@H](N)CCO`, the “TSA(with NAD+) / Primary screening (TSA) / delta Tm (K)” value was -0.05 K. With `NS(=O)(=O)c1ccc(C(=O)Nc2ccc3c(c2)-c2ccccc2C3)cc1` the “TSA(with NAD+) / Primary screening (TSA) / delta Tm (K)” value was 0.68 K. `CC1(c2cccc(NC(=O)c3ccc4c(c3)CCC4)c2)NC(=O)NC1=O` (stereo not shown) was tested, and the “TSA(with NAD+) / Primary screening (TSA) / delta Tm (K)” value was -0.13 K. In the case of `Cc1ccc(C(=O)OCc2ccc(C(=O)Nc3ccccc3)cc2)cc1`, the “TSA(with NAD+) / Primary screening (TSA) / delta Tm (K)” value is reported as -0.18 K. For `O=C1NC(=O)C(=Cc2cn(-c3ccccc3)nc2-c2cc3ccccc3o2)C(=O)N1`, the “TSA(with NAD+) / Primary screening (TSA) / delta Tm (K)” value was -0.11 K. For `O=C1NC(=S)NC(=O)C1=Cc1cn(-c2ccccc2)nc1-c1cc2ccccc2oc1=O`, the “TSA(with NAD+) / Primary screening (TSA) / delta Tm (K)” value was -0.05 K. With `Cc1ccc(N(C)S(=O)(=O)c2cccc(C(=O)Nc3ccccc3Cl)c2)cc1` the “TSA(with NAD+) / Primary screening (TSA) / delta Tm (K)” value was -0.13 K. For `Cn1cc(C(=O)O)c(-c2cccnc2)n1`, the “TSA(with NAD+) / Primary screening (TSA) / delta Tm (K)” value was 0.06 K. In the case of `COc1ccccc1NC(=O)COc1ccc(C(=O)OCC(=O)NC23CC4CC(CC(C4)C2)C3)cc1OC`, the “TSA(with NAD+) / Primary screening (TSA) / delta Tm (K)” value is reported as 0.13 K. With `Cc1ccc(NC(=O)c2cccc(S(=O)(=O)N(C)c3ccc(C)cc3)c2)cc1` the “TSA(with NAD+) / Primary screening (TSA) / delta Tm (K)” value was 0.29 K. For `CN(c1ccccc1)S(=O)(=O)c1cccc(C(=O)NCCc2c[nH]c3ccccc23)c1`, the “TSA(with NAD+) / Primary screening (TSA) / delta Tm (K)” value was 0.17 K. With `NC(=O)c1oc2ccccc2c1NC(=O)Cc1ccc(Cl)c(Cl)c1` the “TSA(with NAD+) / Primary screening (TSA) / delta Tm (K)” value was 0.12 K. For `COc1ccc2nc(C)c(C(=O)NC34CC5CC(CC(C5)C3)C4)cc2c1`, the “TSA(with NAD+) / Primary screening (TSA) / delta Tm (K)” value was -0.28 K. In the case of `NC(=O)C1CCN(c2ncnc3sc4c(c23)CCCCC4)CC1`, the “TSA(with NAD+) / Primary screening (TSA) / delta Tm (K)” value is reported as 0.26 K. In the case of `Cc1noc(C(C)N2CCN(Cc3cccc(C(N)=O)c3)CC2)n1` (stereo not shown), the “TSA(with NAD+) / Primary screening (TSA) / delta Tm (K)” value is reported as -0.03 K. With `NCCCC(N)C(=O)O` (stereo not shown) the “TSA(with NAD+) / Primary screening (TSA) / delta Tm (K)” value was -0.08 K. With `Cn1c(=O)c2ccccc2n2c(COC(=O)Cn3nc(-c4ccc(F)cc4)oc3=O)nnc12` the “TSA(with NAD+) / Primary screening (TSA) / delta Tm (K)” value was -0.03 K. In the case of `CN(c1ccccc1)S(=O)(=O)c1cccc(NC(=O)CNc2cccc3ccccc23)c1`, the “TSA(with NAD+) / Primary screening (TSA) / delta Tm (K)” value is reported as 0.41 K. In the case of `Cc1sc2nc(-c3cccs3)nc(N3CCC(C(N)=O)CC3)c2c1C`, the “TSA(with NAD+) / Primary screening (TSA) / delta Tm (K)” value is reported as 0.53 K. In the case of `COc1cc(/C=N/NC(=O)c2cc3c(s2)CCCC3)ccc1OS(=O)(=O)c1cc(C)ccc1C`, the “TSA(with NAD+) / Primary screening (TSA) / delta Tm (K)” value is reported as 0.09 K. For `Cc1nc(-c2ccc(CCNC(=O)c3ccc(NC(N)=O)cc3)s2)cs1`, the “TSA(with NAD+) / Primary screening (TSA) / delta Tm (K)” value was 0.08 K. With `CN(Cc1nc(-c2cccnc2)no1)Cc1c[nH]nc1-c1cccnc1` the “TSA(with NAD+) / Primary screening (TSA) / delta Tm (K)” value was -0.01 K. In the case of `N#CC(C(=O)c1ccc(NS(=O)(=O)c2ccccc2)cc1)c1nc(-c2ccccn2)cs1` (stereo not shown), the “TSA(with NAD+) / Primary screening (TSA) / delta Tm (K)” value is reported as 0.47 K. `O=c1c2ccncc2ncn1CC(O)c1cccc(Cl)c1` (stereo not shown) was tested, and the “TSA(with NAD+) / Primary screening (TSA) / delta Tm (K)” value was -0.03 K. In the case of `O=C(Nc1cnc2ccccc2c1)C(=O)N1CCC(Oc2ccccc2)CC1`, the “TSA(with NAD+) / Primary screening (TSA) / delta Tm (K)” value is reported as 0.06 K. For `CSc1cccc(NC(=O)c2cccc(S(=O)(=O)N(C)c3ccc(C)cc3)c2)c1`, the “TSA(with NAD+) / Primary screening (TSA) / delta Tm (K)” value was 0.19 K. In the case of `CC1(C)CC(=O)C(=CNNC(=O)CC23CC4CC(CC(C4)C2)C3)C(=O)C1`, the “TSA(with NAD+) / Primary screening (TSA) / delta Tm (K)” value is reported as -0.06 K. With `O=C1NC(=S)N/C1=C\c1ccccc1OCc1ccc(C(=O)O)cc1` the “TSA(with NAD+) / Primary screening (TSA) / delta Tm (K)” value was 0.23 K. For `O=C(NC(=S)Nc1ccc(-c2nc3ccccc3[nH]2)cc1)C12CC3CC(CC(C3)C1)C2`, the “TSA(with NAD+) / Primary screening (TSA) / delta Tm (K)” value was 0.43 K. In the case of `O=C1/C(=C/c2cccc(O)c2)Oc2cc(O)ccc21`, the “TSA(with NAD+) / Primary screening (TSA) / delta Tm (K)” value is reported as -0.14 K. With `O=C(NCC1CCCO1)Nc1ccc(NC(=O)c2ccccn2)cc1` (stereo not shown) the “TSA(with NAD+) / Primary screening (TSA) / delta Tm (K)” value was 0.06 K. With `CCCOc1ccc(C2C(C(=O)c3ccc(F)cc3)=C(O)C(=O)N2CCCN2CCOCC2)cc1` (stereo not shown) the “TSA(with NAD+) / Primary screening (TSA) / delta Tm (K)” value was 0.06 K. `Cc1cnc(N2CCC(Oc3ccnc(C(N)=O)c3)CC2)s1` was tested, and the “TSA(with NAD+) / Primary screening (TSA) / delta Tm (K)” value was -0.16 K. `O=C(Nc1ccc(N2CCN(Cc3ccccc3)CC2)cc1)c1cccc2cccnc12` was tested, and the “TSA(with NAD+) / Primary screening (TSA) / delta Tm (K)” value was 0.01 K. `COc1ccc(-c2cc(NC(=O)Cc3n[nH]c(=O)c4ccccc34)ccc2OC(F)F)cc1` was tested, and the “TSA(with NAD+) / Primary screening (TSA) / delta Tm (K)” value was 0.07 K. In the case of `O=C(CCc1nc2ccccc2o1)N1CCN(C(c2ccc(F)cc2)c2ccc(F)cc2)CC1`, the “TSA(with NAD+) / Primary screening (TSA) / delta Tm (K)” value is reported as -0.01 K. `COc1ccc(CNCc2c[nH]nc2-c2ccc(C)cc2)cc1OC` was tested, and the “TSA(with NAD+) / Primary screening (TSA) / delta Tm (K)” value was -0.13 K. `COc1ccc(CN2C(=O)/C(=C/NNC(=O)CC34CC5CC(CC(C5)C3)C4)c3ccccc3C2=O)cc1` was tested, and the “TSA(with NAD+) / Primary screening (TSA) / delta Tm (K)” value was 0.06 K. With `O=C(Nc1ccc2c3c(cccc13)CC2)N1CCC(n2cncn2)CC1` the “TSA(with NAD+) / Primary screening (TSA) / delta Tm (K)” value was -0.08 K.
